tim10-1 inh: tim10-1 yeast growth inhibition | S. cerevisiae tim10-1 ts strain growth, BacTiter-Glo, 24 h | inhibition, % at 20 µM | actives 2.2% (n = 330,000);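 active = inhibition of at least 40%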;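 also: mutant grown at 25 °C; 0% = DMSO wells with yeast and 100% = wells holding no yeast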
NALP1 yeast inh: blocks the NALP1 inflammasome reconstituted in yeast | S. cerevisiae NALP1/ASC/caspase-1 growth, X-gal OD620, 72 h | inhibition, % at 10 µM | actives 0.61% (n = 280,000) | AID 2071; in the data active = inhibition mostly above about 24%, no sharp cut-off; inactive = mostly below about 32%
TIM10 inh: growth inhibitors of TIM10 yeast strain; S. cerevisiae TIM10 strain growth, BacTiter-Glo luminescence, 24 h; inhibition, % at 10 µM; actives 1.4% (n = 330,000);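 active = inhibition of 40% or more at the single tested concentration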;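 also: wild-type TIM10 isogenic control strain grown at permissive 25 °C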
tim23-1 inh: tim23-1 yeast growth inhibition; actives 1.3% (n = 330,000); S. cerevisiae tim23-1 growth, BacTiter-Glo luminescence, 24 h; AID 463212; inhibition, % at 20 µM;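 active = growth inhibition of the mutant yeast at or above 50%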;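 also: temperature-sensitive mutant grown at 25 °C; plate controls were DMSO-treated mutant yeast for no effect and medium wells lacking yeast for full effect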
SKKanGAS inh: inhibitors of SKKanGAS S. pyogenes growth in kanamycin (SK-promoter or general growth effect); BacTiter-Glo, 6 h; inhibition, % at 7.5 µM; actives 1.3% (n = 300,000); AID 1662;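 active = mean replicate score, as percent of positive control median, at least 50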;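 also: strain carries kanamycin resistance gene driven by streptokinase promoter and grows in 40 µg/ml kanamycin; loss of luminescence reflects streptokinase promoter inhibition or plain growth inhibition; 0% = median of DMSO wells and 100% = positive control at its reference dose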
PfHsp90 yeast 2: inhibits growth of yeast expressing Plasmodium falciparum Hsp90. inhibition, % at 9.4 µM. S. cerevisiae expressing PfHsp90, BacTiter-Glo ATP, 48 h; yeast lacking PDR1 and PDR3 efflux regulators. actives 0.32% (n = 310,000);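 active = every replicate shows inhibition above about 80%, whatever the replicate mean, limit read from the data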;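 also: 0% = DMSO neutral controls and 100% = 20 µM radicicol positive controls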
tim10-1 confirm: tim10-1 yeast growth inhibition, confirmed. inhibition, % at 20 µM. AID 463213. S. cerevisiae tim10-1 ts strain growth, BacTiter-Glo, 24 h. actives 56% (n = 7,400). shares compounds with tim10-1 inh;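 active = inhibition of yeast growth at or above a set limit in either of two repeat tests at 20 µM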;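 also: tim10-1 mutant grown at permissive 25 °C to find synthetic lethal compounds; 0% = DMSO yeast wells and 100% = medium wells without yeast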
Numbers without * were called inactive; . = no result shown. The list is not random: actives were taken first. Their share in the collection is about 4.8%.

SMILES	tim10-1 inh	NALP1 yeast inh	TIM10 inh	tim23-1 inh	SKKanGAS inh	PfHsp90 yeast 2	tim10-1 confirm
Nc1cccc(C(=O)N/N=C/c2ccsc2)c1	10	5	7	14	-2	.	.
CCN(CC)S(=O)(=O)c1ccc(OC)c(NC(=O)c2ccc(-n3cncn3)c([N+](=O)[O-])c2)c1	-2	.	1	-2	-9	.	.
O=C(Nc1cccc(Cl)c1)Nc1cccc(Cl)c1	1	-5	7	18	17	-10	.
CC1(C)C(=O)Nc2ccccc2N1C(=O)c1ccc([N+](=O)[O-])cc1	16	23	2	8	4	5	.
Cc1ccn2c(NCc3ccccc3)c(-c3cccs3)nc2c1	46*	-7	29	46	0	13	30
O=C(O)c1ccccc1C(=O)N1N=C2/C(=C/c3cccc([N+](=O)[O-])c3)CCCC2C1c1cccc([N+](=O)[O-])c1 (stereo not given)	44*	-7	21	20	14	12	31
COc1cccc(N2CCN(C(=O)c3cc(-c4ccc(F)cc4)[nH]c3C)CC2)c1	50*	26	21	39	12	-27	27
Cc1ccc(OCC(=O)O/N=C(\N)Cc2ccc([N+](=O)[O-])cc2)cc1C	52*	.	16	29	-8	2	53*
O=C1CC(=C2c3ccccc3-c3ccccc32)C(=O)N1CCN1CCN(c2cccc(Cl)c2)CC1	41*	.	0	10	0	-53	24
O=C(C1CCCN1S(=O)(=O)c1cccc2nsnc12)N1CCN(c2ccc(F)cc2)CC1 (stereo not given)	22	3	5	20	-3	-10	.
CCN(CC)CCCNC1=C(Cl)C(=O)c2ccccc2C1=O	17	10	1	8	11	.	.
CCN1CCN(C(=S)NC(=O)/C=C/c2cccs2)CC1	13	2	3	-5	5	14	.
C=CCNC(=S)NNC(=O)c1cc(-c2cccnc2)nc2ccccc12	11	-11	13	14	7	9	.
CN1CCN(C(=O)CSc2nc3ccc(NC(=O)c4ccccc4F)cc3s2)CC1	-13	.	1	5	8	-35	.
COCCCN(C(=O)Nc1ccc(C)c(C)c1)C(C)c1ccccn1 (stereo not given)	25	-7	-2	15	-2	20	.
CSc1ccc(/C=C/C(=O)c2ccc(NC(=O)C(C)C)cc2)cc1	42*	4	32	39	11	8	40*
CC1CCC2(CC1)C(Nc1cccc(Cl)c1)=NC(=S)N2CC#N (stereo not given)	43*	24	30	41	-4	-25	39*
O=c1[nH]n(-c2ccccc2)c(=O)c(Cl)c1Cl	33	1	8	24	-1	10	.
Cn1ccsc1=NC(=O)c1ccc(S(C)(=O)=O)c([N+](=O)[O-])c1	40*	4	31	35	7	7	28*
O=S(=O)(Nc1ccc(-c2nc3cccnc3s2)cc1)c1cccs1	10	.	4	14	4	-4	.
Cc1ccc(-n2nnnc2CNC(=O)c2ccc([N+](=O)[O-])o2)cc1C	43*	.	32	27	-2	-14	31*
O=C1C=C(c2cccc(Cl)c2)C[C@@H](c2ccc3c(c2)OCO3)C1	-11	.	-1	26	.	-54	.
NC(=O)CN1C(=O)C(=O)N(Cc2ccccc2)C1=O	19	11	2	20	4	-11	.
Cc1c(Cl)cccc1NC(=O)CCN1CCN(CCO)CC1	-1	2	1	2	-3	8	.
O=C(COc1ccc(C(=S)N2CCC(Cc3ccccc3)CC2)cc1)N1CCOCC1	2	16	8	40	6	12	.
SMILES	tim10-1 inh	NALP1 yeast inh	TIM10 inh	tim23-1 inh	SKKanGAS inh	PfHsp90 yeast 2	tim10-1 confirm
Oc1ccc2ccccc2c1/C=N/n1cnnc1	5	2	5	11	-1	.	.
O=C(N/N=C/c1cn[nH]c1-c1ccccc1)c1ccco1	-12	13	-7	-10	-2	14	.
CC(C)c1cccc(C(C)C)c1NC(=O)CNCc1ccccc1F	47*	27	27	13	-10	-18	22
Cc1cc2c(sc3c(C)ccc(C)c32)c(C)n1	48*	17	14	45	-11	-6	18
c1ccc(-c2nc(-c3ccco3)n3ccccc23)cc1	17	14	11	24	-1	43	.
CC(=O)N1CCc2cc(S(=O)(=O)CCC(=O)NCc3ccc(C)o3)ccc21	5	-3	-6	2	-6	-7	.
CCOc1ccc(/C=N/NC(=O)Nc2ccccc2)cc1	12	16	24	13	0	.	.
COc1ccc2[nH]c(O)c(N=NC(=O)Cc3cccs3)c2c1	0	.	7	17	2	17	.
O=C(NNC(=S)NC1CCCCC1)c1sc2ccccc2c1Cl	50*	12	25	46	-4	-34	32
COc1ccc(C)cc1NS(=O)(=O)c1ccc(-c2cnc(C3CC3)o2)cc1	43*	-6	-21	37	5	-33	2
CN(C)CCC(=O)C(Cc1ccccc1)c1ccccc1 (stereo not given)	45*	.	23	31	-6	-23	45*
CCOc1ccccc1Nc1nc(-c2sc(C)nc2C)cs1	47*	1	31	28	31	-2	24
O=C(N/N=C/c1ccc[nH]1)c1cc(-c2ccc(Cl)cc2)nc2ccccc12	56*	2	35	37	34	-7	51*
OC1CCN(c2c3c(nc4cc(-c5ccc(F)cc5)nn24)CCC3)CC1	45*	-13	28	25	2	-2	31
CC(=O)NN1C(=O)/C(=C/c2ccc(C(C)C)cc2)SC1=S	42*	20	3	41	-3	-7	39*
O=C(NC(=S)NCc1ccccc1)c1ccccc1	32	10	37	30	-1	-4	.
Clc1cccc(N2CCN(CCCN3CCN(c4ccccc4)CC3)CC2)c1	.	.	.	.	.	-16	.
Cc1ccc(NC(=O)c2cccc(S(=O)(=O)N3CCCCC3)c2)cc1	22	-11	27	37	-1	6	.
O=C(NNc1nc2ccccc2s1)c1ccccc1F	47*	1	38	26	-8	-6	28
Cc1nn2c3ccccc3nc2c2ccccc12	51*	4	18	31	4	-66	42*
O=[N+]([O-])c1c(NCCCO)cc(Sc2nc3ccccc3s2)c2nonc12	85*	22	11	30	78*	.	85*
